Laboratory results taken from PubChem BioAssay AID1671192 (National Center for Advancing Translational Sciences (NCATS), 2021).
Records with an inconclusive call do not appear. The source made the active and inactive calls. Calls follow the shape of the dose curve; as a rule, active = well fitted curve in the direction sought with a large enough effect; inconclusive = small, poorly fitted or top-dose-only effect, or another doubt; inactive = no such curve, though single readings can be large or run the other way.

target: Polyunsaturated fatty acid lipoxygenase ALOX15 (Homo sapiens) (UniProt P16050); experiment: Counterscreen qHTS for inhibitors of human arachidonate 12S-lipoxygenase (ALOX12): ALOX15 Assay; conditions: purified ALOX15 enzyme activity; series mostly up to 110 µM
Sequence (P16050 whole entry, looked up): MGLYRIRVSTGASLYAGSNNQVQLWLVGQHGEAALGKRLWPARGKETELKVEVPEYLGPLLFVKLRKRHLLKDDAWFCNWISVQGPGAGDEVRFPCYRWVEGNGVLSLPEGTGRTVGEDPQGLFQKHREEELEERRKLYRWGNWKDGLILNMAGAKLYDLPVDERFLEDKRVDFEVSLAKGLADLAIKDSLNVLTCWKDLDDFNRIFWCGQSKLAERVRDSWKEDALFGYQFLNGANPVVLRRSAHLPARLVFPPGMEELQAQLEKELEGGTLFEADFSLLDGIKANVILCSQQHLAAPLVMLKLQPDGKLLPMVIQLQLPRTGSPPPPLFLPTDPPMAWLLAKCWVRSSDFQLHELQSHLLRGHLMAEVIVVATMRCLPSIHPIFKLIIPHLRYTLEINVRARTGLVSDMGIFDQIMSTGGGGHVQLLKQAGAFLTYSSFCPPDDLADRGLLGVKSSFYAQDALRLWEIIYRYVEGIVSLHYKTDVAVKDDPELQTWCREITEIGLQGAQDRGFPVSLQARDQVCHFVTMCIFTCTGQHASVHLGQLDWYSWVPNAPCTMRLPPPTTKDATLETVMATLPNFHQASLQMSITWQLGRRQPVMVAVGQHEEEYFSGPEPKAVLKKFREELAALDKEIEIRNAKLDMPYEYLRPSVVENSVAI
Summary of the method: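 Purified human ALOX15 (15hLO-1) at 40 nM in 25 mM HEPES, 0.01% Triton X-100, pH 7.5, preincubated with compound 15 min at RT. Then 50 uM arachidonic acid for 30 min; hydroperoxide detected by Fe-xylenol orange as the 573/405 nm absorbance ratio.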

Row | Structure (SMILES) | outcome
1 | Cc1cc(C(=O)N2CCC(F)CC2)c2c(C3CCCN3)noc2n1 (stereo not drawn) | inactive
2 | CN1CCCC2(Cc3ccccc3CN(C(=O)c3ccc(Cl)cc3)C2)C1 (stereo not drawn) | inactive
3 | CCCC(=O)N1Cc2ccccc2CC2(CCCN(C)C2)C1 (stereo not drawn) | inactive
4 | CC(=O)N1CCN(c2ncnc3c2CN(C2CCCNCC2)C(=O)CN3C)CC1 (stereo not drawn) | inactive
5 | CC(=O)Nc1ccc(CN2CC3(C2)C(=O)Nc2ccccc23)cc1 | inactive
6 | O=C1NCc2ccccc2CC12CCN(Cc1ccc([N+](=O)[O-])cc1)C2 (stereo not drawn) | inactive
7 | CC(C)C(=O)N1Cc2ccccc2CC2(CCCCN2CC2CCNC2)C1 (stereo not drawn) | inactive
8 | N#Cc1cccnc1-c1ccc(C(=O)O)cc1 | inactive
9 | CC(C)C(=O)N1CCCC2(Cc3ccccc3CN2[S+](=O)([O-])c2ccccc2)C1 (stereo not drawn) | inactive
10 | O=C(O)CCC(=O)N1Cc2ccccc2CC2(CCCN2Cc2ccccc2)C1 (stereo not drawn) | inactive
11 | COCCNC(=O)c1cc(-c2ccc(OC)cc2)nc2onc(C3CCCN3)c12 (stereo not drawn) | inactive
12 | CCN1CCCCC12Cc1ccccc1CN(S(=O)(=O)c1ccccc1)C2 (stereo not drawn) | inactive
13 | CN1CC(=O)N(C2CCNC2)Cc2c(NCCCN3CCCCC3)ncnc21 (stereo not drawn) | inactive
14 | Cc1cc(C(=O)NCc2ccc(F)cc2)c2c(C3CCCNC3)noc2n1 (stereo not drawn) | inactive
15 | CCOCCNc1ncnc2c1CN(C1CCNCC1)C(=O)CN2C | inactive
16 | O=C1NCc2ccccc2CC12CCN(Cc1ccccc1F)C2 (stereo not drawn) | inactive
17 | CC(C)Cc1ccc(CN2CCC3(Cc4ccccc4CNC3=O)C2)cc1 (stereo not drawn) | inactive
18 | O=C(c1ccccc1F)N1CCC2(C1)C(=O)N(c1ccccc1)c1ccccc12 (stereo not drawn) | inactive
19 | CC(C)OCCCNc1ncnc2c1CN(C1CCCNCC1)C(=O)CN2C (stereo not drawn) | inactive

Row | Structure (SMILES) | outcome
20 | NCc1ccc(-c2ccccn2)cc1 | inactive
21 | Cc1ccsc1CN1CCC2(Cc3ccccc3CNC2=O)C1 (stereo not drawn) | inactive
22 | CN1CC(=O)N(C2CCCNCC2)Cc2c(NCCO)ncnc21 (stereo not drawn) | inactive
23 | CCCN1CCC2(Cc3ccccc3CN(C(=O)Cc3ccc(O)cc3)C2)C1 (stereo not drawn) | inactive
24 | CC(=O)NCCC(=O)N1Cc2ccccc2CC2(CCCN2CCc2ccc(C)cc2)C1 (stereo not drawn) | inactive
25 | Nc1ccccc1CN1CCCC2(Cc3ccccc3CNC2=O)C1 (stereo not drawn) | inactive
26 | CN(c1ccccc1)C1CNC1 | inactive
27 | COc1ccccc1C(=O)N1CCn2c(nnc2C2CCNCC2)C1 | inactive
28 | CC(C)[S+](=O)([O-])N1CCCC1c1nnc2n1CCNC2 (stereo not drawn) | inactive
29 | O=C(NCc1ccncc1)c1cc(C2CC2)nc2c1c(C1CCCN1)nn2-c1ccccc1 (stereo not drawn) | inactive
30 | CNCc1ccccc1Cl | inactive
31 | O=Cc1cccc(N2CCN(C(=O)c3ccncc3)CC2=O)c1 | inactive
32 | CC(=O)Nc1ccc(C(=O)N2C3CCC2CN(C(C)C)C3)cc1 | inactive
33 | CCN(c1ccc2c(c1)OCO2)C1CN(C(=O)OC(C)(C)C)C1 | inactive
34 | O=C(Nc1ccc(Cl)cc1Cl)c1c[nH]c2cccnc12 | inactive
35 | Cc1ccc(C(=O)N2CCC(N3Cc4ccccc4C3=O)CC2)cc1 | inactive
36 | CC(C)NCCN1CCCC1 | inactive
37 | CN1CC(=O)N(C2CCCNCC2)Cc2c(NCc3cccs3)ncnc21 (stereo not drawn) | inactive
38 | N#Cc1ccc(CN2CCC3(CN[S+](=O)([O-])c4cnccc4O3)C2)cc1 (stereo not drawn) | inactive
